Measured values taken from PubChem BioAssay AID435003 (Sanford-Burnham Center for Chemical Genomics, 2010).
The campaign covered roughly 330,000 compounds. About 1,700 (0.52%) were called active. Rule as the data show it: active = inhibition above about 50%; inactive = the rest. Only a selection was taken, and actives are over-represented in it overall.

experiment: lowers stimulated NF-kB reporter luminescence – cell-based, uHTS, TCR NF-kB activation inhibitor project, primary screen (AID 435003); settings: Jurkat, PMA/ionomycin-induced NF-kB luciferase reporter, at 4 µM, active compounds read high

inhibition, inactive:
CC(=O)Nc1nonc1-c1nc2ccccc2n1Cc1ccccn1 -4.81%
N#Cc1c(NC(=O)c2ccc(N3CCOCC3)c([N+](=O)[O-])c2)sc2c1CCCC2 -30%
CC(C)(C)NS(=O)(=O)NC(=O)C1=C(N2CCCC2)COC1=O -4.98%
Cc1ccc2nsnc2c1NC(=O)c1ccccc1[N+](=O)[O-] 10.9%
CCOc1ccccc1N1CCN(C(=O)COc2ccc3c(C)cc(=O)oc3c2)CC1 26.6%
COc1ccc(S(=O)(=O)Nc2ccc3c(c2)OCO3)cc1Cl -1.75%
Cc1ccc(C(=O)N2CCN(C3CCCCC3)CC2)s1 -4.14%
C/C(=C(\C#N)C(=O)NCCCN1CCOCC1)N(C)C -10.8%
COc1cc(/C=C/C(=O)Nc2ccc(OC)c(S(=O)(=O)N3CCOCC3)c2)ccc1OCC#N 6.61%
Cc1cccc(OCC(=O)NC2CC(C)(C)NC(C)(C)C2)c1 23.8%
COc1ccc2c(CC(=O)N3CCc4cc(OC)c(OC)cc4C3)coc2c1 15.9%
CCCCC(=O)Nc1ccc2c(c1)C(=O)NC2=O 7.09%
Cc1ccc(-n2c(SCC(=O)NCc3ccc4c(c3)OCO4)nnc2-c2cccnc2)c(C)c1 -1.23%
CCNC(=O)c1cccc(NC(=O)C2CC(=O)N(CCc3ccccc3)C2)c1 (stereo not given) 8.87%
Cc1noc(C)c1C(=O)N(CC(=O)NC1CCCC1)Cc1ccccc1F -8.54%
Cc1c(C=O)c2ccccc2n1CCOc1ccccc1 -14.6%
CCOc1ccccc1-c1nc(CN2CCC(C(=O)N3CCOCC3)CC2)c(C)o1 1.89%
COCCNC(=O)c1ccc(Cn2c(SCC(=O)NCC3CCCO3)nc3ccc(Br)cc3c2=O)cc1 (stereo not given) 23.7%
COc1ccc(NCc2nnc(SCc3ccccc3)n2-c2ccc(OC)cc2)cc1 -6.88%
COc1ccccc1-c1nnc2n1N=C(c1ccc(OC(F)F)c(OCC3CC3)c1)CS2 21.8%
COc1cc(CC(=O)Nc2nc(-c3ccc(F)c(F)c3)cs2)cc(OC)c1OC 49.7%
O=C(O)/C=C/C(=O)NNc1ccc([N+](=O)[O-])cc1 9.38%
CC1(C(=O)O)CCC(C(=O)Nc2ccc(Cl)c(Cl)c2)C1(C)C (stereo not given) -8.65%
Cc1ccc(S(=O)(=O)Nc2ccc3ncccc3c2)cc1 16.8%
N#Cc1ccccc1S(=O)(=O)N1CCN(C(=O)c2cc(-c3ccccc3)nn2-c2ccccc2)CC1 2.19%
OCCNCc1cccc(OCc2ccccc2Cl)c1 4.83%
CC(C)c1ccc(S(=O)(=O)N2CCN(C(=O)c3ccc(N4CCCC4)c([N+](=O)[O-])c3)CC2)cc1 7.91%
COc1ccc(C(=O)COC(=O)C(O)c2ccccc2)c(OC)c1 (stereo not given) 0.0915%
O=C1C=C(c2ccc(Cl)cc2)C(=O)N1Nc1ccccc1 13.6%
Cc1ccc(-n2c(C)cc(/C=N/Nc3ccc([N+](=O)[O-])cn3)c2C)c(C)c1 15.1%
CC1(C)CC(CCC(=O)Nc2ccccc2Cl)C(=O)O1 (stereo not given) 5.25%
COc1ccc(-n2ncc3c2CC(C)(C)CC3NC(=O)CCc2c(C)noc2C)cc1 (stereo not given) 20%
COC(=O)C1C(=O)c2c([nH]c(C(=O)OCCSC)c2C)CC1C (stereo not given) -39.9%
Cc1ccc(S(=O)(=O)N2CCCCC2)cc1C(=O)N(C)CC(=O)Nc1cccc(F)c1 0.943%
O=C1NC(c2cc3c(cc2Cl)OCO3)Oc2ccccc21 (stereo not given) -7.28%
Cc1ccsc1-c1nc(CSCC(=O)NCCN2CCCC2)c(C)o1 -7.15%
CC(=O)Nc1ccc(NC(=O)C2CCCN(S(=O)(=O)c3ccc(Cl)cc3)C2)cc1 (stereo not given) -4.31%
CC(N)C12CC3CC(CC(O)(C3)C1)C2 (stereo not given) 6.68%
O=C(O)c1cc2c(cc1NC(=O)c1c(F)cccc1Cl)OCCCO2 17.5%
C=CCN(c1ccc(C(N)=O)cc1)S(C)(=O)=O -12.3%
COc1ccccc1N1CCN(S(=O)(=O)c2ccc(Cl)cc2)CC1 -16.1%
CCOCCCn1c(NN)nc2ccccc2c1=O -7.49%
Cc1cc(=O)oc2cc(OCCC[n+]3ccccc3)ccc12 3.92%
Cc1ccc(S(=O)(=O)N2CCN(C(=O)Cc3sc(C)nc3-c3ccc(F)cc3)CC2)c(C)c1 0.534%
COc1ccccc1NC(=O)c1cc(Cl)nnc1Cl -0.0528%
CCc1nc(Nc2ccc(NC(C)=O)cc2)c2oc3ccccc3c2n1 -24.7%
Cc1c(Br)c([N+](=O)[O-])nn1C(C)C(=O)Nc1nccs1 (stereo not given) 22.7%
O=C(Nc1cccc(S(=O)(=O)N2CCCCC2)c1)c1cncc(Br)c1 -9.4%

inhibition, active:
C/C(=N\NC(=O)c1ccccc1F)c1ccccn1 90.2%
COc1ccc2cc1Oc1ccc(cc1)C[C@H]1c3cc(c(OC)cc3CCN1C)Oc1c(O)c(OC)cc3c1[C@H](C2)N(C)CC3 81.7%
COc1ccc(Nc2cc(C)nc(-n3nc(C)cc3C)n2)cc1 68.7%
O=C(Nc1ccccc1Cl)/C(Cl)=C(\Cl)S(=O)c1ccccc1 (stereo not given) 100%
CC[C@]1(O)CC2CN(CCc3c([nH]c4ccccc34)[C@@](C(=O)OC)(c3cc4c(cc3OC)N(C=O)[C@H]3[C@@](O)(C(=O)OC)[C@H](OC(C)=O)[C@]5(CC)C=CCN6CC[C@]43[C@@H]65)C2)C1 (stereo not given in full) 71.2%
Cc1cccc(N(C)C(=O)c2cc3c(=O)[nH]c4ccc(C)cc4c3s2)c1 65.1%
O=C(NCC#CCSc1nnc(-c2cccc3ccccc23)o1)c1cccs1 51.4%
N/C(=N\OC(=O)N1c2ccccc2Sc2ccccc21)c1ccc(Br)cc1 77%
Clc1cccc(Cl)c1OCCOCCNCc1ccccc1 61.5%
CCCC(=O)Nc1nc2ccc(NC(=O)c3c(F)c(F)c(OC)c(F)c3F)cc2s1 57.8%
O=[N+]([O-])c1ccccc1S(=O)(=O)Nc1cccc2cccnc12 70.3%
C[C@@H]1C[C@@H]2O[C@H]2/C=C\C=C\C(=O)Cc2c(Cl)c(O)cc(O)c2C(=O)O1 56%
